Screens: PubChem BioAssay, National Center for Advancing Translational Sciences (NCATS)
TDP1 cell CPT = DT40-hTDP1 cell growth loss with CPT; chicken DT40 Tdp1-/-;hTDP1 cells + 20 nM CPT, ATP luminescence, 48 h; Potency, µM (titrated, usually from 46.2 µM), for inactives: at the highest dose activity change, negative = growth inhibition, actives largely listed as inhibitors; actives 12% (n = 420,000); AID 686979; also: potency is read from the fitted curve at half-maximal effect; % is scaled to controls: 0 for no effect and ±100 for the full control effect; nearly all actives have a fitted effect of over 55% in size
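Chicken DT40 Tdp1-/- cells complemented with human TDP1, 400 cells/well, exposed to compounds plus 20 nM camptothecin for at least 48 h at 37 C; viability read as ATP content by CellTiter-Glo luminescence.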
IL-1B inflam inh = inflammasome signaling inhibition, IL-1 beta readout; THP-1 LPS/ATP IL-1B secretion, AlphaLISA, 16 h; hits give low values; activity change, % at 57.5 µM; actives 4.7% (n = 360,000); AID 743279; in the data active = activity change below about -50%; inconclusive = mostly about -30% to -49%; also: % is scaled to controls: 0 for no effect and ±100 for the full control effect
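THP-1 cells pretreated 1 hr with compounds (up to 57.5 uM final), then stimulated with LPS (250 ng/mL final) plus ATP (1.25 mM final); secreted IL-1B measured by AlphaLISA after 16 hr, decreased signal indicating inhibition.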
DRD3 antagonist = antagonists of human D3 dopamine receptor; D3R cells, DiscoveRx beta-arrestin luminescence, antagonist mode; hits give low values; max response, negative = inhibition, %; P35462; actives 2.5% (n = 360,000); in the data active = max response below about -50%; inconclusive = no clear call, values can overlap the other calls; also: % is scaled to controls: 0 for no effect and ±100 for the full control effect
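Cells plated overnight at 1500 cells/well, then exposed to library compounds with dopamine controls for 90 minutes at 37 degrees C. DiscoveRx reagent added for 30–60 minutes at room temperature; luminescence read, quantitative HTS format.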
ClpP mod = qHTS Assay for Activators of ClpP; ATP-dependent Clp protease proteolytic subunit (Bacillus subtilis (strain 168)), P80244; purified B. subtilis ClpP, FRET peptide cleavage, 20 min; Potency, µM (series often up to 57.5 µM), for inactives: at the highest dose activity change, negative = active; actives 1.9% (n = 340,000); AID 651965, 2013; active = well fitted falling curve with a large enough effect; inconclusive = small, poorly fitted or top-dose-only effect; inactive = no such curve, though single readings can be large or run the other way; also: potency is read from the fitted curve at half-maximal effect; the source files actives as falling curves though it sought activators and does not explain the sign; nearly all actives have a fitted effect of over 65% in size
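ClpP 10 microg/mL final, pH 8 Tris/KCl buffer with BSA, glycerol, Tween-20; compound pinned in; FRET-FV substrate; RT 20 min; Ex320/Em430; ΔFRET vs ADEP 5.8 microM, DMSO, no enzyme.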
TDP1 cell noCPT = qHTS for Inhibitors of human tyrosyl-DNA phosphodiesterase 1 (TDP1): qHTS in cells in absence of CPT; Potency, µM (series often up to 46.2 µM), inactives show at the highest dose activity change, negative = growth inhibition, most hits filed as inhibitors; DT40 Tdp1-/- hTDP1 cells, no CPT, ATP luminescence, 48 h; AID 686978, 2013; actives 15% (n = 420,000); also: potency is read from the fitted curve at half-maximal effect; % is scaled to controls: 0 for no effect and ±100 for the full control effect; nearly all actives have a fitted effect of over 55% in size
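Luminescent ATP content (CellTiter-Glo) served as the growth readout. Knockout chicken DT40 cells expressing human TDP1 were exposed to compounds without camptothecin for a minimum 48 hr at 37 °C.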
DRD3 agonist = agonists of human D3 dopamine receptor; actives 0.58% (n = 410,000); D3R DiscoveRx beta-arrestin cells, luminescence, 90 min; max activation, %; P35462; in the data active = max activation above about 30%; also: 0% is about no effect
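Agonist-mode cell screen: cells plated at 1500/well and incubated overnight at 37 °C, then exposed to library compounds for 90 min at 37 °C. Detection reagent was added for 30–60 min at room temperature, and luminescence was read.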
Active calls of the source: *; i = inactive; ? = inconclusive; nt = no result shown. An excerpt weighted towards active compounds, which were near 21% of everything screened. Unless noted, calls follow the shape of the dose curve; as a rule, active = well fitted inhibition curve with a large enough effect; inconclusive = small, poorly fitted or top-dose-only effect; inactive = flat fitted curve, though single readings scatter.

SMILES | TDP1 cell CPT | IL-1B inflam inh | DRD3 antagonist | ClpP mod | TDP1 cell noCPT | DRD3 agonist
O=C(CC1C[C@H](C(=O)N2CCOCC2)[C@@]2(CCC3CCCC3)c3[nH]c4ccccc4c3CCN2C1=O)NCc1ccco1 (some centres not stated) | 21µM* | ? | 8 | 2% | ? | 13
COc1ccccc1CNC(=O)CN1C(=O)c2ccc([N+](=O)[O-])cc2C1=O | 1% | 15 | 15 | nt | 6% | 1
Cn1c(=O)oc2cc(S(=O)(=O)N3CCCC(C(=O)N4CCc5ccccc5C4)C3)ccc21 (configuration not stated) | 16µM* | -6 | ? | 0% | 15µM* | -6
COc1ccccc1NC(=O)N(Cc1ccc2c(c1)OCO2)Cc1nc2ccccc2c(=O)[nH]1 | 18µM* | 14 | 7 | 0% | 13µM* | -8
Cc1ccc(CNC(=O)CCCn2c(=O)c3ccccc3n(CC(=O)Nc3ccc(C)c(C)c3)c2=O)cc1 | -14% | nt | nt | 1% | -19% | 4
Cc1ccc(S(=O)(=O)N(C)C)cc1NC(=O)C(C)N(C)CCOc1ccc(Cl)cc1 (configuration not stated) | ? | -7 | -10 | nt | 29µM* | -5
CCOc1nc(-c2ccccc2)ccc1-c1noc(-c2cccnc2)n1 | -14% | 17 | 7 | nt | 3.7µM* | 6
CCCc1cc(C(=O)Nc2c(C)nn(Cc3ccc(C)cc3)c2C)no1 | ? | nt | nt | 1% | ? | 1
COc1ccc(S(=O)(=O)N2CCC3(CC2)CC(=O)c2ccccc2O3)cc1C | -26% | 17 | 9 | -8% | -12% | -4
COC(=O)c1cccc(NC(=O)c2ccc3c(c2)C(=O)N(Cc2cccnc2)C3=O)c1 | -1% | 20 | 36 | 3% | -2% | 15
CCc1c(C(=O)N/N=C/c2ccc(OCc3ccc(F)cc3)c(OC)c2)nnn1-c1nonc1N | 23µM* | 18 | 43 | nt | 5.8µM* | 24
CC(=O)[C@H]1CC[C@@H](c2ccccc2)N(S(=O)(=O)c2ccc(C)cc2)C1 | ? | 7 | 6 | 0% | ? | 6
CSc1ccc2[nH]c(=O)cc(C)c2c1 | 4% | 17 | -13 | 35µM* | -17% | -16
O=C1[C@H](Cc2ccccc2)NCC=CC[C@H](c2ccc(Cl)cc2)N1Cc1ccccc1 | ? | -52* | -21 | 0% | ? | -15
Cc1nc(N2CCCCC2)c2c(C)c(C(=O)Nc3cccc(C(F)(F)F)c3)sc2n1 | ? | -8 | 105 | 4% | ? | 14
OCCn1c(SC2CCCCC2)nc2ccccc21 | -21% | -11 | -22 | -1% | ? | 1
CCOC(=O)[C@]12CCCC=C1N(CCC1=CCCCC1)C(=O)[C@H](CC(=O)NCc1cccc3ccccc13)C2 | ? | 13 | 6 | -2% | 16µM* | -4
Oc1ccccc1/C=N/n1c(COc2ccccc2)n[nH]c1=S | -3% | 24 | -17 | 35µM* | -22% | 1
CCCOc1ccc(Oc2nc(NCC(C)C)nc(N(C)C)n2)nn1 | ? | nt | nt | 0% | 13µM* | -3
OC(CNCCc1ccc(Cl)cc1)COc1ccc2ccccc2c1 (configuration not stated) | ? | -106* | 14 | nt | ? | -9
O=C(NNC(=S)Nc1ccccc1)c1cccc(Br)c1 | -12% | 32 | 5 | 18% | -25% | -23
COc1ccc(-c2cnnc(N/N=C/c3ccc(O)c(OC)c3)n2)cc1 | 5.2µM* | -27 | 13 | -2% | 5.2µM* | 32*
COC(=O)c1nnn(-c2nonc2N)c1COc1ccc(C=O)cc1OC | 15µM* | 4 | -11 | -6% | 9.2µM* | -1
Cc1ccc(C(C)CCN2CCOc3ccc(CN4CCOCC4)cc3C2)o1 (configuration not stated) | 0% | nt | nt | nt | -16% | nt
C/C(=N\NC(=O)c1cc(-c2ccccn2)nc2ccccc12)c1cccc([N+](=O)[O-])c1 | -12% | 9 | -12 | -4% | ? | 1
SMILES | TDP1 cell CPT | IL-1B inflam inh | DRD3 antagonist | ClpP mod | TDP1 cell noCPT | DRD3 agonist
CCOC(=O)C1(C)CCN1C(=O)COc1ccc(C(C)(C)C)cc1 (configuration not stated) | 21µM* | 33 | 0 | 0% | 21µM* | -7
COc1cccc(Cn2c(=O)c(CCc3ccccc3)nc3cnc(N4CCOCC4)nc32)c1 | -23% | nt | nt | nt | -15% | nt
COCCn1cc(C(=S)N2CCCCC2)c2ccccc21 | 0% | -19 | 12 | nt | ? | -3
c1ccc(C2NCCc3ccccc32)cc1 (configuration not stated) | ? | -7 | -14 | nt | 26µM* | -7
Cc1ccc(-n2nc(CO)c(C(=O)NC(C)CCCc3ccccc3)n2)cc1 (configuration not stated) | ? | nt | nt | 32µM* | 21µM* | -4
COc1ccc(N2CC(NC(=O)C3CCCC3)CC2=O)cc1 (configuration not stated) | 4% | nt | nt | 1% | -13% | -2
CC(C)CCn1c(SCC(=O)Nc2ccccc2C(F)(F)F)nc2nccnc2c1=O | ? | 16 | 0 | -4% | -29% | 3
CC(=NNC(=O)c1ccncc1)c1ccc(O)cc1O | ? | 109 | 5 | nt | 7.3µM* | 8
CCSc1oc(-c2ccc(F)cc2)nc1S(=O)(=O)c1ccc(C)cc1 | -102% | nt | nt | ? | 16µM* | -2
COc1ccc(CC(=O)N(Cc2ccccc2)c2ccccc2)cc1S(=O)(=O)N1CCOCC1 | 16µM* | i | 46 | -12% | 15µM* | 4
COc1cccc(-c2cc(C(=O)N/N=C/c3cccc(OC)c3OC)c3ccccc3n2)c1 | 21µM* | -13 | -6 | -1% | 4.6µM* | -10
O=c1c2cc(-c3ccccc3)sc2nc2n1N=C(c1ccccc1)CS2 | ? | -13 | -6 | nt | ? | -1
CCOc1ccccc1NC(=O)Nn1cnnc1 | -3% | 8 | -7 | 0% | 4% | 2
Brc1ccc(C2=Nn3c(nnc3-c3n[nH]c4c3CCC4)SC2)cc1 | 0.92µM* | -16 | -24 | -2% | 0.92µM* | -7
